The values below come from PubChem BioAssay (NCATS).

Values joined by “and” are separate entries in the source; they are usually repeats but may differ in a detail not shown here. Equal values may be shown once. Records with an inconclusive call do not appear. Active and inactive are the calls of the source. Calls follow the shape of the dose curve; as a rule, active = well fitted curve in the direction sought with a large enough effect; inconclusive = small, poorly fitted or top-dose-only effect, or another doubt; inactive = no such curve, though single readings can be large; an effect the other way counts as inactive or inconclusive. Where a SMILES comes first, the peptide text is derived from it. [ ]: non-standard residue; d: D form. pGlu = O=C1CC[C@@H](C(=O)O)N1; Thz = O=C(O)[C@@H]1CSCN1

Experiment [1] in a line: Primary qHTS for inhibitors of nuclear receptor binding SET domain protein 2 (NSD2) in an isogenic RCH-ACV NSD2 p.E1099K mutant (9B) (AID 1645876). Also: nearly all actives have a fitted effect of over 70% in size. Also: potency is read from the fitted curve at half-maximal effect. On the technique in general: qHTS replaces the single test concentration by a dilution series.
The nature of experiment [2]: Primary qHTS for inhibitors of nuclear receptor binding SET domain protein 2 (NSD2) in an RCH-ACV wild type WT cells (2C) (AID 1645877). Also: nearly all actives have a fitted effect of over 70% in size. Also: potency is read from the fitted curve at half-maximal effect.
The target in experiment [3] is Rap guanine nucleotide exchange factor 3 (Homo sapiens) (UniProt O95398). The experiment in a line: Confirmatory qHTS for agonist of cAMP-regulated guanine nucleotide exchange factor 3 (EPAC1) (AID 1645881).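 Also: EPAC1 catalysed release of BODIPY-GDP from Rap1B seen as fluorescence loss; nearly all actives have a fitted effect of over 75% in size.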
Experiment [4] shares this target. The experiment in a line: Confirmatory qHTS for antagonist of cAMP-regulated guanine nucleotide exchange factor 3 (EPAC1) (AID 1645880). Also: nearly all actives have a fitted effect of over 55% in size. Also: potency is read from the fitted curve at half-maximal effect. In short, it runs like this:
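Released BODIPY-GDP fluoresces less than Rap1-bound BODIPY-GDP; the signal is followed at 480/540 nm at 5-min intervals over 30 min, after 5 min at room temperature. Reactions contain 100 nM EPAC1, 250 nM RAP1B-BODIPY-GDP and 50 uM GDP; results are normalized to ATA and DMSO.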

The target of experiment [5] is Papain (Carica papaya) (UniProt P00784). Briefly: Primary qHTS assay for inhibitors of the protease papain (AID 1645873).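 Also: papain turnover of Z-FR-AMC read as the AMC fluorescence gain over 10 min.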 Also: potency is read from the fitted curve at half-maximal effect.
The target of experiment [6] is N-terminal Xaa-Pro-Lys N-methyltransferase 1 (Homo sapiens) (UniProt Q9BV86). The experiment in a line: Confirmatory qHTS for Inhibitors of N-terminal methyltransferase 1 (NTMT1): MTaseGlo Assay (AID 1645874). Also: potency is read from the fitted curve at half-maximal effect; nearly all actives have a fitted effect of over 65% in size. The conditions noted are these: NTMT1 enzyme, MTase-Glo SAH luminescence. In short, it runs like this:
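Inhibition was derived from luminescence after SAH-to-ATP conversion, scaled between no-enzyme and DMSO wells, then fitted by 4-parameter Hill. Conditions: 125 nM NTMT1, 100 uM SAM, 1 uM SPKRIA, 30 min RT.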

Sequence of Papain (Carica papaya) (P00784 whole entry, looked up): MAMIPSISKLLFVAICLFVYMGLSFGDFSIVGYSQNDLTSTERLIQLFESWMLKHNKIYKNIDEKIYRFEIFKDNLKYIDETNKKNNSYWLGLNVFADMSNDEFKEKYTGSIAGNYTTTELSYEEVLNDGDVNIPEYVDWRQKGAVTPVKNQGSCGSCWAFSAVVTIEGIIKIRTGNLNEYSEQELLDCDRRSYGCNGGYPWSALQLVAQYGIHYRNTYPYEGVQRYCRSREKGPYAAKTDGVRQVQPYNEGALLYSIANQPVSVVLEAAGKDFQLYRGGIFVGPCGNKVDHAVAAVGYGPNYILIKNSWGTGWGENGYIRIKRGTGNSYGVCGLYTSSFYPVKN
Sequence of Rap guanine nucleotide exchange factor 3 (Homo sapiens) (O95398 whole entry, looked up): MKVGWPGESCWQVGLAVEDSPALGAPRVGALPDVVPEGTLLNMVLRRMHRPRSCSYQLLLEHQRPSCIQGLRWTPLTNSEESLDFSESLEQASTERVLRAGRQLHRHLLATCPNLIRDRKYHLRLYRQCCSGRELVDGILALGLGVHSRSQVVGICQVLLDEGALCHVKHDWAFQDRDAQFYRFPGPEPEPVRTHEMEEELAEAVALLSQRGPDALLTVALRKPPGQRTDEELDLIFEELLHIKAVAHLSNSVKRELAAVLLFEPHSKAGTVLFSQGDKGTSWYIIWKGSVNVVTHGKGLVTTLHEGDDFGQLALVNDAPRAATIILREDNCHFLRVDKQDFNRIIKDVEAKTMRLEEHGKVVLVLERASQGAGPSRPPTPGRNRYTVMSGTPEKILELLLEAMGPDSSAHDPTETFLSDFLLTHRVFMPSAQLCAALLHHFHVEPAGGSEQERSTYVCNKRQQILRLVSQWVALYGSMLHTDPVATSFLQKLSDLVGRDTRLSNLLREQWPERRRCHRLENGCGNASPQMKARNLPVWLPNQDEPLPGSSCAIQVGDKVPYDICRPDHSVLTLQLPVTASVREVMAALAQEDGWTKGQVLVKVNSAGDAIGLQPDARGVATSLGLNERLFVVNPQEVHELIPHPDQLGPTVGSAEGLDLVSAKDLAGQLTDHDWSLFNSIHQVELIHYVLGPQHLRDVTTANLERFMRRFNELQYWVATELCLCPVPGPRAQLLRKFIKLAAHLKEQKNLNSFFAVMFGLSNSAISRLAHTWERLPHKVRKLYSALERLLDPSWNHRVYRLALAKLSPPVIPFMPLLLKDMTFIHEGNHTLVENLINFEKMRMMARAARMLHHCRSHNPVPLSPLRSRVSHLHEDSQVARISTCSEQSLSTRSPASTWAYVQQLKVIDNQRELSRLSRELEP
Sequence of N-terminal Xaa-Pro-Lys N-methyltransferase 1 (Homo sapiens) (Q9BV86 whole entry, looked up): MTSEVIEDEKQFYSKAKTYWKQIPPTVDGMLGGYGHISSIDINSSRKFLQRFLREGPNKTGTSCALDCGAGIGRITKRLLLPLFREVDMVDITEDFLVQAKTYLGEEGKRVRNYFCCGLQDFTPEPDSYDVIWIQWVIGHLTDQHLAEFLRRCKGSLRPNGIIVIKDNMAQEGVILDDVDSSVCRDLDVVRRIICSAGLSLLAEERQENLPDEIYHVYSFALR

For `COc1cc(/C=C/C(=O)N2CCN(CC(=O)N3CCCC3)CC2)cc(OC)c1OC`, the Potency entry in experiment [1] and in experiment [2] was “inactive” throughout.

`C#CCN1C(C)=C(C(=O)OC)C(c2cccc([N+](=O)[O-])c2)C(C(=O)OCC)=C1C` (stereo unspecified): in experiment [3], the Potency entry is “inactive”.

For `N#C/C(=C\c1ccc(O)c(O)c1)C(=O)NCc1ccccc1`, the Potency was 9.2 µM (active) and 13.2 µM (active) in experiment [1]; 9.2 µM (active) and 11.8 µM (active) in experiment [2].

As for `CN1[C@@H]2CC[C@H]1CC(OC(c1ccccc1)c1ccccc1)C2` (stereo partly specified), in experiment [1], the Potency entry is “inactive”.

As for `CC[C@H]1OC(=O)[C@H](C)[C@@H](O[C@H]2C[C@@](C)(OC)[C@@H](O)[C@H](C)O2)[C@H](C)[C@@H](O[C@@H]2O[C@H](C)C[C@H](N(C)C)[C@H]2O)[C@](C)(O)C[C@@H](C)C(=O)[C@H](C)[C@@H](O)[C@]1(C)O`, the Potency result in experiment [1] and in experiment [2] was “inactive” in each case.

On to `O=C1CC[C@@H](C(=O)N2CSC[C@H]2C(=O)O)N1` ([pGlu]-[Thz]-OH), for which the Potency result in experiment [1] and in experiment [2] was “inactive” in each case.

For the compound `N#C/C(=C\c1ccc(O)c(O)c1)C(=O)c1ccc(O)c(O)c1`, in experiment [4], the Potency is 0.794 µM (active). For the same compound, in experiment [3], the Potency entry was “inactive”.

`C=CCc1cccc(/C=N/NC(=O)CN2CCN(Cc3ccccc3)CC2)c1O`: the Potency in experiment [1] and in experiment [2] was 7.42 µM (active) each time.

Consider `CCOC(=O)C1=C(C)NC(C)=C(C(=O)OCC)C1c1c(F)c(F)c(F)c(F)c1F`, for which the Potency in experiment [5] is 25.1 µM (active). For the same compound, in experiment [3], the Potency entry is “inactive”.

`O=C(O)c1cc([N+](=O)[O-])ccc1NCCCc1ccccc1`: the Potency result in experiment [5], in experiment [4] and in experiment [3] was “inactive” in each case.

`COc1ccc(/C=C/C(=O)Nc2ccccc2C(=O)O)cc1OC`: the Potency entry in experiment [1] and in experiment [2] was “inactive” in each case.

`Cc1ccc(O)c(N=Nc2ccccc2)n1`: the Potency entry in experiment [5] and in experiment [3] was “inactive” each time.

Consider `CC1(C)[C@@H](O)CC[C@]2(C)[C@H]3C(=O)C=C4[C@@H]5C[C@@](C)(C(=O)O)CC[C@]5(C)CC[C@@]4(C)[C@]3(C)CC[C@@H]12`, for which the Potency result in experiment [1], in experiment [2], in experiment [4] and in experiment [3] was “inactive” in each case.

Turning to `Cn1cc(C2=C(c3ccc(Cl)cc3Cl)C(=O)NC2=O)c2ccccc21`, the Potency entry in experiment [5], in experiment [4] and in experiment [3] was “inactive” throughout. Further, the Potency in experiment [1] and in experiment [2] was 6.51 µM (active) each time.

For `CC1(C)[C@@H](O[C@H]2O[C@H](C(=O)O)[C@@H](O)[C@H](O)[C@H]2O[C@@H]2O[C@H](C(=O)O)[C@@H](O)[C@H](O)[C@H]2O)CC[C@]2(C)[C@H]3C(=O)C=C4[C@@H]5C[C@@](C)(C(=O)O)CC[C@]5(C)CC[C@@]4(C)[C@]3(C)CC[C@@H]12`, the Potency entry in experiment [1] and in experiment [2] was “inactive” each time.

Regarding `Nc1ncnc2c1c(I)cn2[C@@H]1C[C@H](N)[C@@H](O)[C@H]1O`, the Potency in experiment [6] was 3.65 µM (active); in experiment [1], 18.4 µM (active); in experiment [2], 23.1 µM (active).

As for `CN(C)c1nc2c(Br)c(Br)c(Br)c(Br)c2[nH]1`, the Potency in experiment [1] is 14.6 µM (active); in experiment [2], 10.3 µM (active).

Regarding `COc1cc(CNC(=O)CCCC/C=C/C(C)C)ccc1O`, the Potency is 7.28 µM (active) and 4.68 µM (active) in experiment [1]; 7.28 µM (active) and 4.17 µM (active) in experiment [2].

For `O=C(O)CC1CC(c2ccccc2)=NO1` (stereo unspecified), the Potency entry in experiment [1] and in experiment [2] was “inactive” in each case.

Take `COC(=O)[C@H]1[C@H]2C[C@@H]3c4[nH]c5cc(OC)ccc5c4CCN3C[C@H]2C[C@@H](OC(=O)/C=C/c2cc(OC)c(OC)c(OC)c2)[C@@H]1OC`: the Potency entry in experiment [2], in experiment [4] and in experiment [3] was “inactive” throughout.

In the case of `COc1cc(NC(C)CCCN)c2ncccc2c1` (stereo unspecified), the results for the Potency in experiment [1] and in experiment [2] were 6.68 µM (active) and 5.31 µM (active), respectively.

As to `CN=c1nc(-c2ccccc2)n(-c2ccccc2)s1`, the Potency in experiment [6] is 0.851 µM (active).

Regarding `CC(=O)O[C@H]1C[C@@]2(C)[C@@H](C[C@@H](O)[C@H]3[C@@]4(C)CC[C@@H](O)[C@@H](C)[C@@H]4CC[C@@]32C)/C1=C(\CCC=C(C)C)C(=O)O`, the Potency entry in experiment [1] and in experiment [2] was “inactive” in each case.

For the compound `CC1(C)S[C@@H]2[C@H](NC(=O)[C@H](NC(=O)N3CCN(S(C)(=O)=O)C3=O)c3ccccc3)C(=O)N2[C@H]1C(=O)O`, the Potency entry in experiment [1] and in experiment [2] was “inactive” in each case.

Consider `COc1cc(/C=C/C(=O)CC(=O)/C=C/c2ccc(O)c(OC)c2)ccc1O`, for which the Potency in experiment [1] is 11.8 µM (active); in experiment [2], 8.33 µM (active).

`N#C/C(=C\c1ccc(O)c(O)c1)C(=O)NCCCc1ccccc1`: the figures for the Potency in experiment [1], in experiment [2] and in experiment [4] were 14.6 µM (active), 16.4 µM (active) and 15.7 µM (active), respectively. Moreover, the Potency entry in experiment [3] was “inactive”.

As for `C[C@H](O)[C@H](O)[C@H]1CNc2nc(N)[nH]c(=O)c2N1`, the Potency entry in experiment [1] and in experiment [2] was “inactive” throughout.
